Sampled rows, rich in hits. Any-hit rate of the full collection: about 3.6%.
D1 antag: antagonists of human D1 dopamine receptor. AID 504652. P21728. activity change, negative = inhibition, % at 10 µM. HEK293 TREx D1 cells, calcium flux, dopamine EC80; stronger effect = lower value. 360,000 compounds, 3.2% hits; in the data active = activity change below about -30%; note: % is set by controls: 0 for no effect and ±100 for the full control effect
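Antagonism measured as reduced calcium response to an EC80 dopamine addition following 180 s compound pre-read; cells were inducible HEK293 Trex D1 plated overnight at 30 C, read kinetically at 1 cycle/sec.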
D1 ag: human D1 receptor agonism; P21728; HEK293 T-REx D1 cells, calcium flux, agonist mode; activation, % at 2 µM; 360,000 compounds, 1% hits; AID 504660; note: 0% is about no effect
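Inducible HEK293 T-REx D1 cells, force-coupled to calcium signalling, were plated at 4000 cells/well with tetracycline and held overnight at 30 C. After no-wash calcium dye loading, compound-evoked calcium rise over 180 s flagged agonists.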
TRHR enhancer: allosteric enhancers of human TRH receptor. enhancement, % at 2 µM. AID 493056. TRHR cells, fluo-8 calcium fluorescence, EC20 TRH enhancement. 360,000 compounds, 0.66% hits; in the data active = enhancement above about 30%; note: 0% is about no effect
Target sequence (P34981 whole entry, looked up): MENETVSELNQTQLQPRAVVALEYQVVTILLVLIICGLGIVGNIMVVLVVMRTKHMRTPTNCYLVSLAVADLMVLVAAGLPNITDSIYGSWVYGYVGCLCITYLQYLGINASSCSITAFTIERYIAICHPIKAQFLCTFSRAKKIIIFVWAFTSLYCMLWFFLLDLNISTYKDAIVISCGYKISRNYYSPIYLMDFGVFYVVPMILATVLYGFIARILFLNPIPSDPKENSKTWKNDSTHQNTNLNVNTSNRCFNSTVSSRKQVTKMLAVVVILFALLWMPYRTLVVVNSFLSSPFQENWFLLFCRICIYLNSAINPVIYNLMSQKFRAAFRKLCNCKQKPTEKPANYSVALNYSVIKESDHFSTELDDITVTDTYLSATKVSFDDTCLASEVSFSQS
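Enhancer read-out: after compound pinning and an initial kinetic agonist-mode read, an EC20 of TRH (10 nM final) was injected and fluo-8 calcium signal (Ex 480/Em 530) followed at 1 s/cycle for 100 cycles in TRHR-expressing cells.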
TRHR agonist: TRH receptor (human) agonism; activation, % at 2 µM; AID 493084; 360,000 compounds, 0.18% hits; TRHR cells, calcium flux fluo-8, FDSS agonist mode; note: 0% is about no effect
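TRHR-expressing cells, plated overnight in medium with 10% serum, were loaded with fluo-8 calcium dye at room temperature. After a 10 s baseline, library compound was pin-added and calcium release was recorded kinetically (ex 480/em 530) as agonist response.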
D1 PAM: human D1 dopamine receptor positive modulation; HEK293 TREx D1 cells, calcium flux, dopamine EC20 potentiation; potentiation, % at 10 µM; 360,000 compounds, 0.036% hits; in the data active = potentiation above about 30%; note: 0% is about no effect
LDHA block: blocks human lactate dehydrogenase A; activity change, % (values are at about 110 or 230 µM); P00338; 480,000 compounds, 0.15% hits; purified LDHA, NADH/diaphorase-resazurin fluorescence; stronger effect = lower value; in the data active = activity change below about -30%;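 note: plate controls were DMSO wells for no effect and wells without enzyme for full effect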
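Enzyme activity of human lactate dehydrogenase 5 (2 nM; 0.06 mM NADH, 0.2 mM pyruvate, 5 min, RT) is measured via a resazurin/diaphorase fluorescence readout of residual NADH.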
* marks the source's active call; other numbers are inactive results; . = not tested or not shown. Cut-off read from the data, not from the text of the source, unless noted: active = activation above about 30%; inactive = the rest.

SMILES	D1 antag	D1 ag	TRHR enhancer	TRHR agonist	D1 PAM	LDHA block
Cn1c(=O)c(Oc2ccc(Cl)cc2)c(O)c2ccccc21	5	2	9	0	3	-1
COc1cc(C(CCN2CCCC2)c2c(OC)cc(OC)c3ccc(=O)oc23)cc(OC)c1OC (stereo not drawn)	1	1	-1	0	-3	-3
CC(C)NC(=S)Nc1ccc2nc3n(c(=O)c2c1)CCCCC3	-79*	2	10	0	-4	0
O=C(Nc1c(NC2CCCC2)c2ccccc2oc1=O)c1cccc(Cl)c1	.	.	.	.	.	-1
COc1ccc(CNC(=O)COc2ccc(F)cc2)cc1	-3	0	2	1	2	-1
O=C(Cn1cc(C(F)(F)F)ccc1=O)c1ccc(C2CCCCC2)cc1	.	.	.	.	.	-3
CC(NC(=O)c1ccc[n+]([O-])c1)c1cccc2ccccc12 (stereo not drawn)	.	.	.	.	.	12
Cc1cccc2sc(N(CCCN(C)C)C(=O)CN3C(=O)c4ccccc4C3=O)nc12	-9	33*	4	1	-2	-6
COc1ccc(S(=O)(=O)N2CCCOC2CNC(=O)C(=O)NCc2ccco2)cc1C (stereo not drawn)	-12	1	3	-1	4	-5
COc1ccc(-c2nn(-c3ccccc3)cc2C(=O)NCCN2CCOCC2)cc1	.	.	.	.	.	0
CCCCOc1cccc(C(=O)Nc2cccc(-c3nc4ncccc4o3)c2C)c1	6	-1	43*	-2	-1	-14
CCc1nn(CC(=O)NCCCN(C)Cc2ccccc2)c(=O)c2cc3sc(C)cc3n12	-37*	3	2	-1	3	0
CCN(CCNc1ccc(Cl)cc1[N+](=O)[O-])C(=O)c1cc([N+](=O)[O-])c(N(C)C)cc1OC	-80*	3	-9	-1	-7	-3
COc1ccc(-n2ncc(C(=O)N3CCN(c4cc(C)ccc4C)CC3)c2C2CCN(C(=O)OC(C)(C)C)CC2)cc1	-31*	1	3	1	-6	-11
Cc1cc(C(=O)N/N=C/c2c(C)[nH]c3ccccc23)n[nH]1	-20	3	1	-1	1	-4
COc1ccccc1N1N=C(C(=O)c2ccccc2)C2C(=O)N(c3ccc(Br)cc3)C(=O)C21 (stereo not drawn)	-9	46*	-3	12	0	-3
CC(C)c1ccc(CNCCSc2nnnn2-c2ccccc2)cc1	10	56*	6	0	6	3
COc1ccc(OC)c(CN2CCN(C(=O)c3cn(C)nc3-c3ccc4c(c3)OCCCO4)CC2)c1	.	.	.	.	.	-3
O=C(CCn1c(=O)c2sccc2n(CC(=O)Nc2ccccc2)c1=O)Nc1ccc(F)cc1	.	.	.	.	.	4
COc1ccc(C(=O)NCCN2CCOCC2)cc1S(=O)(=O)Nc1ccc(C)cc1	-36*	6	0	0	10	-14
CCOc1ccc(C(=O)NCC(=O)OCC(=O)Nc2ccc(C)c(S(=O)(=O)N(C)C)c2)cc1	-26	1	5	0	-5	-31*
COc1ccc(NC(=O)Nc2nnc(-c3ccccc3)s2)cc1	.	.	.	.	.	1
CCOc1ccc(N2CC(C(=O)Nc3ccccn3)CC2=O)cc1 (stereo not drawn)	-36*	-1	-2	0	-9	0
O=C(c1ccc2c(c1)N(Cc1ccccc1)C(=O)c1ccccc1S2(=O)=O)N1CCN(Cc2ccccc2)CC1	0	1	-3	0	0	-5
N#C/C(=C\c1ccco1)C(=O)c1ccccc1	.	.	.	.	.	-9
SMILES	D1 antag	D1 ag	TRHR enhancer	TRHR agonist	D1 PAM	LDHA block
Cc1cccc(CSC(Nc2ccc(F)cc2)=C(C#N)C#N)c1	-35*	26	-9	4	-8	1
CC(C)C[C@H]1CN=C(Nc2ccccc2)N1CC1CCCC1	0	4	-1	1	0	-10
CCOC(=O)c1ccc2c(c1)N(Cc1cccc(C(F)(F)F)c1)C(=O)c1ccccc1S2(=O)=O	-51*	9	3	0	-1	7
O=C(CCSc1ccccc1)N1CCC(c2nnc3n2CCC3)CC1	.	.	.	.	.	-8
Cc1ccsc1/C=N/NC(=O)c1cc(-c2ccncc2)nc2ccccc12	-1	2	36*	-1	-6	-8
COc1ccc(CNC(=O)COC(=O)Cc2ccc(Cl)cc2Cl)cc1	-47*	17	3	-2	-4	-2
O=C(Nc1cc(-c2nc3ccccc3o2)ccc1Cl)c1ccc([N+](=O)[O-])o1	.	.	.	.	.	-7

From PubChem BioAssay
